From article PMC13494018

B1: design_487_778f5c6d-c470-43b8-8f82-464af6177e08_1416_dldesign_0_cycle1_af2pred (protein)
chain: DEEERKKKAAEIMKKQAEKLKALAAADPANALTYRAAAALFEAAAIETLKDPEKGLKVGEDAVGLMAQVPAVAPEAKAAYEKAKALL
B2: design_487_778f5c6d-c470-43b8-8f82-464af6177e08_1978_dldesign_0_cycle1_af2pred (protein)
chain: AKEKAIEEITALRELAVKAAEEVGKEEEKEKIKELTEKAIEALDNPEESARLITKAAAIAVEVAPEKAAQIRRLASAAIQAALAT
B3: design_487_778f5c6d-c470-43b8-8f82-464af6177e08_1499_dldesign_0_cycle1_af2pred (protein)
chain: DEAELLEAINRAGRETRERLLALGESEAEATRAASAVQVVGYAALTGNAEAEAIGMASLATVGKGRPVAVAAAEEVADRIRAA
B4: design_488_244881a1-ba0c-4c08-ad9c-1f64cf93580a_782_dldesign_0_cycle1_af2pred (protein)
chain: AAAQAARAYAVLKAHADAAAKRAAELAAEGAEGARAGAQLLAVVSDAAAGAAKAFPEYAAELNALAAAAAAAAAAAAAAAAAAEAAA
B5: design_487_778f5c6d-c470-43b8-8f82-464af6177e08_1924_dldesign_0_cycle1_af2pred (protein)
chain: MEKETEELLKKAKELIEKAKELAKEVLKKDPISGRGIQAAVKSAEELLKRGIEGEDSLRYAKQALELAKVALEMAKATLAA
B6: design_488_244881a1-ba0c-4c08-ad9c-1f64cf93580a_578_dldesign_0_cycle1_af2pred (protein)
chain: GAAAAARRAAAFTLLEIARSLVAAGPQYAGSAIRTAAQALALVAPEYEEEVRAVGREEGAAAAVEYARELLA
B7: design_488_244881a1-ba0c-4c08-ad9c-1f64cf93580a_858_dldesign_0_cycle1_af2pred (protein)
chain: DEEREKLLAEAEKYLAAAVAAAKAAGVQGGQVRAIANSLAIALRTGNTAGAATLLTSLVATAAKVGPEVLTHANKAKEKATQWIALA
B8: design_488_244881a1-ba0c-4c08-ad9c-1f64cf93580a_123_dldesign_0_cycle1_af2pred (protein)
chain: GGEEEGEELLERGREAAEEIARLPLSETERLARLTGEALEYAREAARVAGGEKAREILTAISRAHAASVA
B9: design_487_778f5c6d-c470-43b8-8f82-464af6177e08_1484_dldesign_0_cycle1_af2pred (protein)
chain: SRLEELRRRRDEYVAQLEVAIAELEELSKRAVTEEARRAAEEARALVEEGDKDPERGANIVGRALVQAQAALARARRLNEAA
B10: design_488_244881a1-ba0c-4c08-ad9c-1f64cf93580a_1386_dldesign_0_cycle1_af2pred (protein)
chain: DQARKATEAAAKALLAQVERLSEEAVKAAKEDPAEAKRYLEAAEALRDVIAGLADEEIAKEYAAKAKEIIEKARKEVEAYLAAK
B11: design_487_778f5c6d-c470-43b8-8f82-464af6177e08_2068_dldesign_0_cycle1_af2pred (protein)
chain: AAAEAAAAAEAQEKAKEAAEKAVENIDDPELAEKYAEEAGKALLAGADLEEVLTYANSLNPEVARLIARAYARLGAAAVRA
B12: design_487_778f5c6d-c470-43b8-8f82-464af6177e08_1639_dldesign_0_cycle1_af2pred (protein)
chain: GALAVQTARASAAQAVAAVAAAPAEEAPARVAAAEKLLAVLDGIAEAASPEAGAQIRAIVDAARAAIAATAAAKAAA
B13: design_488_244881a1-ba0c-4c08-ad9c-1f64cf93580a_204_dldesign_0_cycle1_af2pred (protein)
chain: LAATRAAANAVLTRASKLNLQAVADPALAEVAALANQAIALALAGLADPATLAADTAAAAAVLDQAEALAKLVA
B14: design_488_244881a1-ba0c-4c08-ad9c-1f64cf93580a_1131_dldesign_0_cycle1_af2pred (protein)
chain: DEASEKAEAAYNKAKALEAAGADPNDILAAYVDAMGYLSEAARAAREAGREEEAEKWQAKLKEAQKNATKAAKAAVAAARA
B15: design_488_244881a1-ba0c-4c08-ad9c-1f64cf93580a_478_dldesign_0_cycle1_af2pred (protein)
chain: ITEAEAKELAEMVRTPETAPEAAARLEALGAASTPGQAAFFRAAAALARLAAEAPEEERPRYAEGVLKILQAAI
B16: design_488_244881a1-ba0c-4c08-ad9c-1f64cf93580a_1252_dldesign_0_cycle1_af2pred (protein)
chain: DAARRQGAVAFMQQVLESAKNYPEAAPIAQAGLDRVAAAVAAGAPADEVVALARREAAAANKAMIAAAKA
B17: design_488_244881a1-ba0c-4c08-ad9c-1f64cf93580a_1220_dldesign_0_cycle1_af2pred (protein)
chain: DETEKKREEAKKEAEKLIEELEKAGKEVAAVPAASNMALATAKQGKKQLKEAEKLSPEEALKVYEAVKKSAEVALEIARATKAALAA
B18: design_487_778f5c6d-c470-43b8-8f82-464af6177e08_2394_dldesign_0_cycle1_af2pred (protein)
chain: AAEEAERIIEGNRQLGLAIAEGSASKEEMKAKVDEAVEKARKAVEEDPEKGPEYALELFTKTNKEIMLQALAELT
B19: design_488_244881a1-ba0c-4c08-ad9c-1f64cf93580a_1058_dldesign_0_cycle1_af2pred (protein)
chain: MAEAQALLLETAKEAYEYAKEDPENAEYYLAAATHVLRALSALTTDPAKAIELLEKAIEEAKKTDPEKGEELIKKIEEAKKLVEAAA
B20: design_488_244881a1-ba0c-4c08-ad9c-1f64cf93580a_302_dldesign_0_cycle1_af2pred (protein)
chain: MMAEYEARARELFEKAAASDPETARKIGEEMVKLAKEDVEFGNVAALVAAQVAAESGSPVLRQIQAAIARTVIEQLA
B21: design_487_778f5c6d-c470-43b8-8f82-464af6177e08_2307_dldesign_0_cycle1_af2pred (protein)
chain: AAEAEEEAKKLAEEAAKLVAAVDPSIAEEVAKALELGNLAQVKTMLVLAQSAYESTDPAARALALANLRTVAAQAIARAA
B22: design_487_778f5c6d-c470-43b8-8f82-464af6177e08_1892_dldesign_0_cycle1_af2pred (protein)
chain: AAQALLAQANAALGQLLDLAAEASASSPEEAARATAQMRETAAAAQAAAAAAAAQDPAIAPQAQAIAASAAALARNAEELVAAR
B23: design_488_244881a1-ba0c-4c08-ad9c-1f64cf93580a_1178_dldesign_0_cycle1_af2pred (protein)
chain: SDAEKAESALKFLNTLEEIGIIAKKEYGPEFAQNMINSIENSSKIFAAAVSPEYAKKILEKAKEAIEKIKAA
B24: design_488_244881a1-ba0c-4c08-ad9c-1f64cf93580a_1373_dldesign_0_cycle1_af2pred (protein)
chain: MTAAQAAAAVASLAQSAVLAAKQDPALAKQAVEAAQSFAIWATTKLGDAALAEAAAKALKDAGKAAPAVAKQAEAAAKAVLDTAKKL
B25: design_488_244881a1-ba0c-4c08-ad9c-1f64cf93580a_642_dldesign_0_cycle1_af2pred (protein)
chain: AEAARKAALAVRTAAASFKAAADAGASAEAVKKLGEVMAQSVEAYDPEVGKEVKAKVEELAKLPDAKKAAAELAKFMEAKAKEVAAK
B26: design_488_244881a1-ba0c-4c08-ad9c-1f64cf93580a_165_dldesign_0_cycle1_af2pred (protein)
chain: MTPADQLIELARAIVEQAKASDPETAAVNAAGAEAAAGALRNYAAANPETGPKAEAAAKEAEAAAKAIKAAVAAAK
B27: design_488_244881a1-ba0c-4c08-ad9c-1f64cf93580a_765_dldesign_0_cycle1_af2pred (protein)
chain: AADVAQAKEYAKQAKEFAEQADPELAKEVGKEAEALVKEAEADPSKAAEYLNKVGQLYVQAAAAAMKKLA
B28: design_488_244881a1-ba0c-4c08-ad9c-1f64cf93580a_362_dldesign_0_cycle1_af2pred (protein)
chain: AEEERRRAALAERARAVLQQAAAVGSQAAIADPSVSGTILDGLKEAYELLARGEVERALEVAEALLASAQATLAAL
B29: design_488_244881a1-ba0c-4c08-ad9c-1f64cf93580a_114_dldesign_0_cycle1_af2pred (protein)
chain: AAAALAGEVSAELVEIVGEAARVLGEAERLGDAEVVALAREARALANKALAALAAGDVEKAVEYAKKAREKLEEARRRLEEVKRR
B30: design_488_244881a1-ba0c-4c08-ad9c-1f64cf93580a_1393_dldesign_0_cycle1_af2pred (protein)
chain: SPADEVAARLNALLGAAIKALAADPAAGLALAEEARRLAEELAKKYPTPEVKRVAEAAKKMADAIGAAAQAQLAAAQA
B31: design_487_778f5c6d-c470-43b8-8f82-464af6177e08_1930_dldesign_0_cycle1_af2pred (protein)
chain: AQAAADAAEALSELAIKFSKLAKKISPEAAAYFARAAGYFLRASGILRAGGDAAAAAAALAKGLALFLLGLAILKKVLS
B32: design_488_244881a1-ba0c-4c08-ad9c-1f64cf93580a_236_dldesign_0_cycle1_af2pred (protein)
chain: PVERAIRLAEGAITFLEGLIVARKDGNAAGAAAYAQAAKTLLEELAKLLPGEIAKEATEAAKLAADPATAEKALALAKKILERIKKE
B33: design_488_244881a1-ba0c-4c08-ad9c-1f64cf93580a_631_dldesign_0_cycle1_af2pred (protein)
chain: GLRESTEKVLEVAGQLAAQTAATSPELGPQAAAVAEAGRARAEALIAAGDYEGAFAAANEAAAQLSRLAVQAAQAAAAA
B34: design_488_244881a1-ba0c-4c08-ad9c-1f64cf93580a_931_dldesign_0_cycle1_af2pred (protein)
chain: MKELEEAAKRALELAPPEHRPLMERLVAIARELAKIIGDEEAAAILGEGVLEGARDPERAVDITMAAQGAAIRLAHARQSA
B35: design_488_244881a1-ba0c-4c08-ad9c-1f64cf93580a_492_dldesign_0_cycle1_af2pred (protein)
chain: ATALLRSALAQAKSAIIAMKQDPEQGAQLAEGAALTAKAAGDEETAKKLEEAAKLAKEGKAEEAIKLLEEAAKELAKAI
B36: design_488_244881a1-ba0c-4c08-ad9c-1f64cf93580a_688_dldesign_0_cycle1_af2pred (protein)
chain: DTARQALIASAQQARKQLEAAKALTPEEQARAAQAVLELARQLAESAEAAGDEEALALAREVAEAAEAAIKEAKAA
B37: design_487_778f5c6d-c470-43b8-8f82-464af6177e08_1544_dldesign_0_cycle1_af2pred (protein)
chain: AALQQANAALKAAQSLVDHVKKNPEFSPESIIKVADVAIELAKQAEEEAAKADPEVAKKAKEAKEEAEKIKKEAA
B38: design_487_778f5c6d-c470-43b8-8f82-464af6177e08_2029_dldesign_0_cycle1_af2pred (protein)
chain: ATAAEIAARMGAAIKRNALANMDEIAAELADDPELAAKRLAAVVENARKMLEAAGLTPEEVAALVAELEARADELVEANRA

Molecular target: CD276, Q5ZPR3
Sequence (Q5ZPR3 whole entry): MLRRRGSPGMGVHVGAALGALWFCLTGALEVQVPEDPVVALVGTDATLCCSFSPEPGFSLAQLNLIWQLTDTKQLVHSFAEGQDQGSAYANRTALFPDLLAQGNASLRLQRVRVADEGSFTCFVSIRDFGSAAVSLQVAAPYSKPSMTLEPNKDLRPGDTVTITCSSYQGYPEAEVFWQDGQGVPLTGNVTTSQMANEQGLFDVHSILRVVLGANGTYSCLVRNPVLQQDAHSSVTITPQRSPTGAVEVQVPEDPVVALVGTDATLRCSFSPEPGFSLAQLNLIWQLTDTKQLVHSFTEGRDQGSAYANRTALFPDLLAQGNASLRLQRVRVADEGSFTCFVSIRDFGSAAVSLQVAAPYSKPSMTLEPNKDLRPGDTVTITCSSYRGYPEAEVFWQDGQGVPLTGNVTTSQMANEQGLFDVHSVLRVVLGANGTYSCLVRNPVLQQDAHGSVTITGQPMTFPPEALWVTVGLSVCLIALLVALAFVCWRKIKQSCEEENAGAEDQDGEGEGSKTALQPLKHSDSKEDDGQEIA

| Binder | binding in a display sort |
| --- | --- |
| B1 | not found (inactive) |
| B2 | not found (inactive) |
| B3 | not found (inactive) |
| B4 | not found (inactive) |
| B5 | not found (inactive) |
| B6 | not found (inactive) |
| B7 | not found (inactive) |
| B8 | not found (inactive) |
| B9 | not found (inactive) |
| B10 | not found (inactive) |
| B11 | not found (inactive) |
| B12 | not found (inactive) |
| B13 | not found (inactive) |
| B14 | not found (inactive) |
| B15 | not found (inactive) |
| B16 | not found (inactive) |
| B17 | not found (inactive) |
| B18 | not found (inactive) |
| B19 | not found (inactive) |

| Binder | binding in a display sort |
| --- | --- |
| B20 | not found (inactive) |
| B21 | not found (inactive) |
| B22 | not found (inactive) |
| B23 | not found (inactive) |
| B24 | not found (inactive) |
| B25 | not found (inactive) |
| B26 | not found (inactive) |
| B27 | not found (inactive) |
| B28 | not found (inactive) |
| B29 | not found (inactive) |
| B30 | not found (inactive) |
| B31 | not found (inactive) |
| B32 | not found (inactive) |
| B33 | not found (inactive) |
| B34 | not found (inactive) |
| B35 | not found (inactive) |
| B36 | not found (inactive) |
| B37 | not found (inactive) |
| B38 | not found (inactive) |
